USP30 block = human USP30 deubiquitinase inhibition; Q70CQ3; purified USP30, Ub-rhodamine cleavage fluorescence; inhibition, % at 25 µM; actives 5.3% (n = 47,000)
Target sequence (Q70CQ3 whole entry, looked up): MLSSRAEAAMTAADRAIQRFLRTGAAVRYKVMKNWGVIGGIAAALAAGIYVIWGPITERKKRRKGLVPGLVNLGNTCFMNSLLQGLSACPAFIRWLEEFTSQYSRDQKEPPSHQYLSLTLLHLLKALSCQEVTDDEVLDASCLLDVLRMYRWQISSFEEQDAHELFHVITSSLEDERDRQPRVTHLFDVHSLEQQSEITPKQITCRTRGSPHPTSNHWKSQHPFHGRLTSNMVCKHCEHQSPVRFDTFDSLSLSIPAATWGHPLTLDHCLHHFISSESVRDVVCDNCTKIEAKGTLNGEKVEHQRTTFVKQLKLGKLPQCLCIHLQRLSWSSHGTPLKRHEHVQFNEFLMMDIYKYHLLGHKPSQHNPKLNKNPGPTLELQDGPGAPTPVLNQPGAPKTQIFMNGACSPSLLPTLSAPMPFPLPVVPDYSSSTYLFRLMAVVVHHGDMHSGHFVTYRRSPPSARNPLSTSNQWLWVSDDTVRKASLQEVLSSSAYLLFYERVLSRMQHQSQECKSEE
USP10 block = inhibitors of human USP10 deubiquitinase; Q14694; purified USP10, Ub-rhodamine fluorescence, 60 min; inhibition, % at 20 µM; actives 1.1% (n = 47,000); AID 1645856
USP28 inh = inhibitors of human USP28 deubiquitinase | Q96RU2 | purified USP28, Ub-rhodamine cleavage fluorescence, 30 min | inhibition, % at 25 µM | actives 3% (n = 47,000)
USP17 block = inhibitors of human USP17 deubiquitinase. purified USP17, Ub-rhodamine cleavage fluorescence, 3 h. actives 6.5% (n = 47,000). A8MUK1. AID 1645855. inhibition, % at 50 µM
USP8 block = inhibitors of human USP8 deubiquitinase | P40818 | purified USP8, Ub-rhodamine cleavage fluorescence, 30 min | inhibition, % at 20 µM | actives 4.2% (n = 47,000) | AID 1645853
Starred values were filed as active, the others as inactive; nt = no result shown. Sampled rows, rich in hits. Any-hit rate of the full collection: about 13%. Rule as the data show it: active = inhibition above about 30%; inactive = the rest.

SMILES	USP30 block	USP10 block	USP28 inh	USP17 block	USP8 block
COc1ccc(/C=C/C(=O)Nc2ccc3c(c2)OCCO3)cc1	nt	-2	nt	-3	-2
COc1ccc2[nH]cc(CCNC(=O)Cc3csc(-c4ccc(F)cc4)n3)c2c1	-16	0	0	-9	3
CCc1cc2c(=O)n(CC(=O)N3c4ccccc4CC3C)cnc2s1 (stereo unspecified)	-54	-1	-12	-18	-25
COc1ccc(-n2c(/C=C/c3cccc4ccccc34)nc3ccccc3c2=O)cc1	9	6	3	-9	-6
CSc1nnc(NC(=O)Cc2coc3ccc(C)cc23)s1	-11	2	0	0	8
O=C(NC(Cc1ccccc1)c1nc2ccccc2[nH]1)c1ccccn1 (stereo unspecified)	-11	-3	57*	-16	-40
O=C(Nc1cccc(Oc2ccccc2)c1)c1c(F)cccc1F	-23	-4	36*	-4	-8
O=C(Nc1nc2c(s1)CN(C(=O)c1cc(-c3ccco3)on1)CC2)C1CCCO1 (stereo unspecified)	-136	-2	20	33*	59*
CCn1c(=O)c(C(=O)Nc2ccccc2Cl)nc2ccccc21	-2	3	-8	-14	4
COc1ccc(-c2noc(CC(=O)Nc3ccccc3OC)n2)cc1	17	3	6	0	22
COC(=O)C(Cc1ccccc1)NC(=O)CSc1nc2ccc(Cl)cc2[nH]1 (stereo unspecified)	-24	-1	0	7	43*
O=C(/C=C/c1ccco1)c1cccc([N+](=O)[O-])c1	3	32*	46*	83*	50*
O=C(Nc1nc2c(s1)CCC2)c1cccc(N2CCNC2=O)c1	-42	0	31*	42*	-4
CCOC(=O)C1(Cc2cc(-c3ccccc3C)no2)CCCN(Cc2cncn2C)C1 (stereo unspecified)	-11	2	-17	-5	-3
COc1cccc(-n2nnc(C(=O)Nc3ccc(Oc4ccccc4)cc3)c2C)c1	-15	14	22	-7	-2
O=C(Cn1c(=O)c2c(ncn2C2CCCC2)n(Cc2ccccc2)c1=O)NCCc1ccc(F)cc1	-58	-7	-18	-1	19
CCCC(=O)NCC1(N2CCOCC2)CCCCC1	0	3	-11	-12	3
CCOC(=O)c1cc2c(CSc3ccccc3)nn(C)c2s1	36*	9	34*	28	28
COc1cccc(-n2ccn3cc(-c4ccccc4)nc3c2=O)c1	-59	-1	-19	33*	3
O=C(NCc1ccccn1)c1nc(-c2cn(-c3ccc(Cl)cc3)nn2)no1	20	6	12	11	50*
COc1cccc(N2CC(C(=O)NCCNC(=O)C3CC3)CC2=O)c1 (stereo unspecified)	10	-1	-1	12	0
Cc1cc(=O)c2c(O)oc(O)c3c(O)cc(=O)c1c32	-118	0	9	68*	31*
COc1ccc(S(=O)(=O)NCCc2nnc3ccc(SCC(=O)NCc4ccccc4)nn23)cc1	5	-5	0	0	12
O=C(Cn1c(=O)n(-c2ccc(F)cc2)c(=O)c2oc3ccccc3c21)NC1CCCCC1	-6	7	6	17	41*
COc1cccc(NC(=O)c2cncc(NS(=O)(=O)c3ccccc3)c2)c1	-4	-2	-3	-2	-42
O=C(COc1ccc2ccccc2c1)Nc1ccc2c(c1)CCC2	13	5	12	16	-99
CNc1nc(C2CCCCN2C(C)=O)nc2c1CN(C(=O)c1ccccc1)CC2 (stereo unspecified)	-19	2	-12	-8	-1
O=C(Nc1c2c(nn1-c1ccc([N+](=O)[O-])cc1)CSC2)c1c(F)cccc1F	27	34*	5	27	0
CC(=O)N1CCC2(CC1)N=C(c1ccccc1O)CC(c1ccc(C)cc1)N2 (stereo unspecified)	-48	-2	2	-6	12

Screening data deposited in PubChem BioAssay by Buhrlage Lab, Dana-Farber Cancer Institute and Novartis Institutes for BioMedical Research (Cambridge, Mass).
